# Source: PubChem BioAssay (EPA / NIEHS)
# Active and inactive are the calls of the source. How the source made its calls: active means hit-call score of the fitted dose curve at least 0.9, where 1 is the maximum; inactive means score below 0.9.
# Experiments:
# Conditions in all cases: actives raise or lower the signal
# [1] = CEETOX_H295R_OHPREG_noMTC: CeeTox H295R High-throughput Steroidogenesis Assay for OH-Pregnenolone (OHPREG), maximum tolerated concentration (MTC) filtered results only (AID 2283912)
# Summary of the method: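 Steroidogenesis in H295R cells (OECD 456, modified): after 48 h forskolin priming and 48 h chemical treatment, secreted 17alpha-hydroxypregnenolone is measured by HPLC-MS/MS. Activity is fitted in both directions against DMSO; concentrations are not filtered by MTT-based MTC.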
# [2] = CEETOX_H295R_OHPROG_noMTC: CeeTox H295R High-throughput Steroidogenesis Assay for OH-Progesterone (OHPROG), maximum tolerated concentration (MTC) filtered results only (AID 2283914)
# Summary of the method: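 Forskolin 10 uM, 48 h prestim → test cmpd in DMSO (0.1% final), 48 h → medium MTBE extraction → LC-MS/MS quant of 17alpha-OH-progesterone. Bidirectional fit vs DMSO; no MTT-based MTC filtering.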
# [3] = CEETOX_H295R_ANDR_noMTC: CeeTox H295R High-throughput Steroidogenesis Assay for Androstenedione (ANDR), maximum tolerated concentration (MTC) filtered results only (AID 2283915)
# Summary of the method: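 H295R cells, passage 10 or below, prestimulated 48 h with 10 uM forskolin, then exposed 48 h to chemical in 0.1% DMSO. Medium androstenedione extracted with MTBE, quantified by HPLC-MS/MS; concentrations not MTC-filtered; bidirectional fit versus DMSO.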
# [4] = CEETOX_H295R_ESTRADIOL_noMTC: CeeTox H295R High-throughput Steroidogenesis Assay for Estradiol, maximum tolerated concentration (MTC) filtered results only (AID 2283919)
# Procedure: CEETOX_H295R is a cell-based, multiplexed-readout assay that uses H295R, a human adrenal gland cell line, with measurements taken at 48 hours after chemical dosing in a 96-well plate.CEETOX_H295R_ESTRADIOL_noMTC is one of 12 assay component(s) measured or calculated from the CEETOX_H295R assay (11 hormones and 1 viability assay). It is designed to make measurements of hormone induction, a form of inducible reporter, as detected with absorbance signals by HPLC-MS-MS technology. The concentrations for these components have not been pre-filtered for the maximum tolerated concentration (MTC) based on the MTT assay (_noMTC).Data from the assay component CEETOX_H295R_ESTRADIOL_noMTC was analyzed into 1 assay endpoint. This assay endpoint, CEETOX_H295R_ESTRADIOL_noMTC, was analyzed with bidirectional fitting relative to DMSO as the negative control and baseline of activity. Using a type of inducible reporter, gain or loss-of-signal activity using HPLC-MS-MS was used to understand synthesis of Estradiol in H295R cell line at 48hr of chemical exposure, without filtering concentrations for maximum tolerated concentration (MTC). To generalize the intended target to other relatable targets, this assay endpoint is annotated to the steroid hormone intended target family, where the subfamily is estrogens.
# Cell culture and media preparation procedures were conducted in accordance with OECD Test No. 456 guidelines, with minor modifications. H295R cells (ATCC CRL-2128) were expanded for 5 passages and frozen in batches in liquid nitrogen. Prior to the steroidogenesis assay, H295R cells were thawed and passed at least 4 times. The maximum passage was 10. Cells were maintained in a 1:1 mixture of DMEM/F12 supplemented with 5ml/L ITS+ Premix (BD Bioscience) and 12.5 ml/L Nu-Serum (BD Bioscience). After seeding cells into 96-well plates at 50-60% confluency, cells were allowed to adhere overnight. Prior to chemical testing, culture medium was replaced with 175 uL medium containing 10 uM forskolin to stimulate steroidogenesis for 48 hours. Following prestimulation, forskolin medium was replaced with medium containing test chemical solubilized in DMSO (ensuring a final concentration of 0.1% DMSO). Test chemicals were incubated for 48 hours, then the medium was removed and split into 2 vials containing approximately 75uL each, and stored at -80 C prior to hormone analysis. For steroid quantification, media samples were shipped to OpAns, LLC (Durham, NC) on dry ice, and samples were thawed to room temperature prior to liquid-liquid extraction. Steroid hormones were extracted from media samples using methyl tertbutyl ether (MTBE). An extra derivatization with dansyl chloride was included for estrogen (estrone and estradiol) detection only. Steroid hormones were separated by HPLC, eluted using a reverse phase C18 gradient with electrospray positive ionization, followed by quantification by tandem mass spectrometry (MS/MS). Data were acquired on a MassHunter Workstation Acquisition version B03.01 (Agilent Technologies, Inc.) and processed using MassHunter Quantitative Analysis for QQQ. Accuracy was determined for each hormone analyte from 3 standards to determine upper and lower limits of quantification (ULOQ and LLOQ, respectively) using a 7-point standard curve. Precision and accuracy of the extraction and quantification methods were calculated as the percent relative standard deviation (%RSD) of the spiked standards and percent spiked standard recovered, respectively. […] Test medium was removed following chemical exposure, and cell viability was evaluated in the same wells by MTT. MTT procedures were as follows: after removal of test medium, 500 uL of 0.5 mg/ml of 3-[4,5-dimethylthiazol-2-y]2,5-diphenyltetrazoliumbromide solution was added to the cells. […]
# [5] = CEETOX_H295R_PROG_noMTC: CeeTox H295R High-throughput Steroidogenesis Assay for Progesterone (PROG), maximum tolerated concentration (MTC) filtered results only (AID 2283920)
# Summary of the method: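 H295R cells; forskolin 10 uM x 48 h prestim; test cpd 48 h, 0.1% DMSO final; media progesterone via LC-MS/MS; bidirectional fit vs DMSO; no MTT-based MTC filter applied.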
# [6] = CEETOX_H295R_ESTRONE_noMTC: CeeTox H295R High-throughput Steroidogenesis Assay for Estrone, maximum tolerated concentration (MTC) filtered results only (AID 2283921)
# Summary of the method: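 H295R cells prestimulated 48 h with 10 uM forskolin, then exposed 48 h to chemical in 0.1% DMSO; medium estrone measured by HPLC-MS/MS after MTBE extraction and dansyl derivatization, fitted bidirectionally versus DMSO without MTT-based MTC filtering.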
# [7] = CEETOX_H295R_11DCORT_noMTC: CeeTox H295R High-throughput Steroidogenesis Assay for 11-Deoxycortisol (11DCORT), maximum tolerated concentration (MTC) filtered results only (AID 2283911)
# Summary of the method: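 H295R, OECD 456-based; 10 uM forskolin 48 h → compound (0.1% DMSO) 48 h → medium extracted, 11DCORT by LC-MS/MS. Gain/loss vs DMSO control, all concentrations kept regardless of MTT viability.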
# [8] = CEETOX_H295R_CORTISOL_noMTC: CeeTox H295R High-throughput Steroidogenesis Assay for Cortisol, maximum tolerated concentration (MTC) filtered results only (AID 2283916)
# Summary of the method: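 Cortisol secretion measured by LC-MS/MS after 48 h chemical treatment (final 0.1% DMSO) of forskolin-primed (10 uM, 48 h) H295R cells; gain or loss fitted relative to DMSO, without maximum-tolerated-concentration filtering.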
# [9] = CEETOX_H295R_CORTIC_noMTC: CeeTox H295R High-throughput Steroidogenesis Assay for Corticosterone (CORTIC), maximum tolerated concentration (MTC) filtered results only (AID 2283917)
# Summary of the method: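 Following OECD 456 with minor changes, H295R cultures received 10 uM forskolin for 48 h, then test chemical at 0.1% DMSO for 48 h. Media steroids were extracted and measured by LC-MS/MS.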
# [10] = CEETOX_H295R_DOC_noMTC: CeeTox H295R High-throughput Steroidogenesis Assay for DOC, maximum tolerated concentration (MTC) filtered results only (AID 2283918)
# Summary of the method: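 11-Deoxycorticosterone secreted by human adrenal H295R cells quantified by HPLC-MS/MS after 48 h chemical exposure (0.1% DMSO), following 48 h 10 uM forskolin prestimulation. Concentrations not filtered by MTT-derived MTC; bidirectional fitting.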
smiles,measurement,setting,value
COC(=O)c1cccc(C(=O)OC)c1,outcome,[1],inactive
same,outcome,[2],inactive
same,outcome,[3],inactive
same,outcome,[4],inactive
same,outcome,[5],inactive
same,outcome,[6],inactive
COc1cc(OC)c2ccc(=O)oc2c1,outcome,[1],inactive
same,outcome,[3],inactive
same,outcome,[4],inactive
same,outcome,[5],inactive
same,outcome,[6],inactive
CCCCCC1C(=O)CCC1CC(=O)OC (stereo not drawn),outcome,[1],inactive
same,outcome,[2],inactive
same,outcome,[5],inactive
CC(=O)OC/C=C(C)/C=C/C=C(C)/C=C/C1=C(C)CCCC1(C)C,outcome,[1],inactive
same,outcome,[2],inactive
same,outcome,[4],inactive
same,AC50,[5],34 µM (active)
same,outcome,[6],inactive
CCCCCCCCCCOC(=O)c1ccccc1C(=O)OCCCCCCCC,AC50,[7],45.7 µM (active)
same,AC50,[1],41.3 µM (active)
same,AC50,[2],40.4 µM (active)
same,AC50,[3],44 µM (active)
same,outcome,[8],inactive
same,outcome,[9],inactive
same,AC50,[10],33.3 µM (active)
same,outcome,[4],inactive
same,AC50,[5],39.1 µM (active)
same,outcome,[6],inactive
COC(=O)c1ccc(C(=O)OC)cc1,outcome,[1],inactive
same,outcome,[2],inactive
same,outcome,[4],inactive
same,outcome,[6],inactive
COC(=O)C(C)Oc1ccc(Oc2ncc(C(F)(F)F)cc2Cl)cc1 (stereo not drawn),AC50,[1],14.1 µM (active)
same,AC50,[2],1.86 µM (active)
same,AC50,[4],23.5 µM (active)
same,AC50,[5],35.1 µM (active)
same,AC50,[6],27.9 µM (active)
